The panel holds about 83,000 compounds, 20% with a hit somewhere; the sample as a whole holds those more often.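 Method: cells in 96-well plates; compound added at one concentration; 48 h incubation; percent growth measured; values under 10 scored active.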 The source made the active and inactive calls.

The text below walks through data of PubChem BioAssay (NCI).

This experiment relates to NCI-H23 lung. Description: NCI-60 one-dose screen, 48 h (100 = growth as untreated, 0 = no growth, -100 = all killed). Particulars: 10 µM unless noted. As to the method:
Growth inhibition of the NCI-H23 human Non-Small Cell Lung tumor cell line is measured as a screen for anti-cancer activity. Cells are grown in 96 well plates and exposed to the test compound for 48 hours. Compounds are tested at a single concentration, which is 10^-5 M for most compounds. The reported endpoint is percent growth (GI% or GIPRCNT), where numbers from 0 - 100% represent growth inhibition, and numbers from -100% - 0 represent cell death. For example, a value of 40 represents 60% growth inhibition. A value of 0 means no net growth occurred over the course of the experiment. A value of -40 indicates 40% of cells at the beginning of the experiment died by the end of the experiment. A value of -100 means all cells are dead at the end of the experiment.
NCI-60 Human Tumor Cell Lines Screen was performed using the standard one-dose NCI protocol, which is described in more detail at https://dtp.cancer.gov/discovery_development/nci-60/default.htm.
Compounds with GIPRCNT values below 10 were considered active. Activity score was based on GIPRCNT using the following formula: […]
Score is 0 for GIPRCNT values of 100 or above, 50 for GIPRCNT values of 0, and 100 for GIPRCNT values of -100.
With `NS(=O)(=O)Oc1cccc(-c2nc3sccn3c2-c2ccccc2)c1`, the growth is 76.2% (inactive).

As for `CC1(C)CC[C@]2(CO)CC[C@]3(C)[C@H](CC[C@@H]4[C@@]5(C)CC[C@H](O)C(C)(C)[C@@H]5CC[C@]43C)[C@H]2[C@H]1O`, the growth was 87.1% (inactive). In the case of `COc1cccc(/C=C2\CCc3ccccc3C2=O)c1`, the growth was 83.6% (inactive). As for `N#C/C(=N\Nc1ccccc1)C(=O)Nc1cc(-c2ccccc2)nn1-c1ccccc1`, the growth was 6.94% (active). In the case of `Cn1ccnc1C(=O)/C=C/c1ccc(C(=O)Nc2ccccc2F)cc1`, the growth is 27.4% (inactive). Turning to `O=C(/C=C/c1ccc(Cl)cc1)c1ccc(Nc2ccnc3cc(Cl)ccc23)cc1`, the growth is 71.1% (inactive). For `CC(=O)/C(Br)=C/c1ccc(Br)o1`, the growth is 68.4% (inactive).

In the case of `CCCNNC(=O)c1ccc(CNC(=O)/C=C/c2ccccc2)cc1`, the growth was 50.3% [2.5 µM] (inactive). For `C=CN(C(=O)N1CCN(c2cc3c(cc2F)c(=O)c(C(=O)O)cn3C2CC2)CC1)c1nc(-c2ccc(C)cc2)cs1`, the growth is 13.4% (inactive). Take `CC(C)=CCC[C@](C)(O)C1CC[C@]2(C)[C@@H]1CC[C@@H]1[C@@]3(C)CC/C(=N\OCCC#N)C(C)(C)[C@@H]3CC[C@]12C` (stereo not given in full): the growth is 72.5% (inactive). With `Cn1nc(-c2ccc(Cl)cc2)nc2c(=O)n(C)c(=O)nc1-2`, the growth was -45% (active). As for `CC(C)(C)[C@H](OCc1cn([C@H]2C[C@@H](O)[C@@H](CO)O2)c(=O)[nH]c1=O)c1ccc(C#Cc2ccccc2)cc1[N+](=O)[O-]`, the growth was 90.2% (inactive). The result for `COc1ccccc1NC(=O)n1c(=O)cc(C)c2ccc(O)cc21` reads 102% (inactive).

`O=C(/C=C/c1ccco1)Nc1ncc(Cc2ccc(F)cc2)s1`: the growth is 23.4% (inactive).

`CCN1C(=O)N(CC)C2C1NC(=S)N2/N=C/C=C/c1cccs1` (stereo not given): the growth was 42.6% (inactive). The value for `COc1cccc2cc(N(C)c3ncnc4ccccc34)ccc12` was 15.5% (inactive).

Regarding `CCCC[N+]1(C)CCN=C1Cc1ccccc1` (stereo not given), the growth is 101% (inactive). The value for `Cc1ccc(OCCOCCOCCOCCOc2ccc(C)n(O)c2=S)c(=S)n1O` was 18.5% (inactive). Consider `O=C(Nc1ncc(Cc2ccc(Cl)cc2)s1)c1ccc2c(c1)OCCO2`, for which the growth is 37% (inactive).

As to `CN(C)C(=O)OCc1ccc2c(Cl)cc(Cl)c(O)c2n1`, the growth was 51.2% (inactive). Regarding `CCN=c1sc2c(n1NC(=O)c1cc3ccc1CCc1ccc(cc1)CC3)C(=O)c1ccccc1C2=O`, the growth was -32.1% (active). For the compound `COc1cc(/C=C2\C(=O)N(CCOc3cc(O)c4c(=O)cc(-c5ccccc5)oc4c3)c3ccccc32)cc(OC)c1O`, the growth was 77.6% (inactive).

On to `O=C1CC2C=CCN2C=C1NC(=O)c1ccccc1` (stereo not given), for which the growth is 101% (inactive). Turning to `CCOC(=O)c1c(C)n2c(=O)cc(C)c3c(OC(C)=O)c(OC(C)=O)cc1c32`, the growth was 75% (inactive). Take `COCCn1cc(-c2nc(-c3cc4cccnc4n3C)cs2)c2cc(OC)ccc21`: the growth is 32.6% (inactive).

Turning to `FC(F)(F)c1cc(N2CCCCC2)nc(NCCCNc2ccnc3cc(Cl)ccc23)n1`, the growth is 27.2% (inactive). Consider `CCN1C(=O)N(CC)C2C1NN=c1s/c(=C\c3ccc([N+](=O)[O-])cc3)c(=O)n12` (stereo not given), for which the growth is 47% (inactive). For the compound `Cc1c(C)c2c(c(C)c1OC(=O)CCC(=O)[O-])CCC(C)(CCCCCCCCCCC[P+](c1ccccc1)(c1ccccc1)c1ccccc1)O2` (stereo not given), the growth is -16.5% (active). `COC(=O)c1nc(-c2ccccc2)oc1S(=O)(=O)N1CCN(c2ccc(OC)cc2)CC1`: the growth is 89.1% (inactive).

`COc1ccc(CNc2c3ccccc3nc3ccccc23)cc1OC`: the growth was 15.1% (inactive). Consider `CN(CCNc1ccc(C(=N)N)cc1)c1ccc(C(=N)N)cc1`, for which the growth is 81.3% (inactive). On to `O=C1c2ccccc2C(=O)c2cc(Cn3c[n+](Cc4ccc5ccccc5c4)c4ccccc43)ccc21`, for which the growth is 56.5% (inactive). For the compound `CCCCCCCC/C=C\CCCCCCCCOc1ccc(CC(=O)NCC[N+]2(C)CCCC2)cc1`, the growth is 58.7% (inactive). The result for `CCOC(=O)c1c(C)c2c(n1Cc1ccccc1)CSc1cc(C#N)c(=O)[nH]c1-2` reads 72.6% [100 µM] (inactive).

As for `Cc1ccc(C23CCC(=O)N2CCc2cncn23)cc1` (stereo not given), the growth was 97.4% (inactive). `Nc1n[nH]c2cccc(C#Cc3cccc(C(=O)Nc4ccc(Cl)c(C(F)(F)F)c4)c3)c12`: the growth is 59.1% (inactive).

As to `Cc1nn(-c2ccccc2)c(Oc2ccccc2)c1/C=N/NC(=O)Cn1c(=O)sc2ccccc21`, the growth was 37.4% (inactive). The result for `COc1ccc(-n2c(=O)n(-c3ccc(-c4nc5ccc(F)cc5s4)cc3)c(=O)c3cccnc32)cc1` reads 89.9% (inactive); that for `Cc1cc(C(=O)Nc2cc(Nc3ncccc3-c3ncnc4nc[nH]c34)ccc2F)cc(C(C)(C)C#N)c1`, 19.1% (inactive). With `Clc1ccc2c(NCCCn3cnc4c(N5CCCC5)nc(Cl)nc43)ccnc2c1`, the growth was 98.7% (inactive).
